Compound activity (PubChem)
Mtb hypoxia inh: PubChem AID 1159583; 0.1% of 300,000 active; fluorescence inhibition, % (no concentration beside the values); M. tuberculosis hypoxia-regulated fluorescent reporter, fluorescence; in the data active means fluorescence inhibition mostly above about 23%, no sharp cut-off; inactive means mostly below about 17%
Mtb UGM inh: M. tuberculosis UGM enzyme inhibitors, primary screen, biochemical, fluorescence polarization, single point. UDP-galactopyranose mutase (Mycobacterium tuberculosis (strain ATCC 25618 / H37Rv)), …. purified UGM, fluorescence polarization probe displacement. inhibition, % at 10 µM. 0.06% of 320,000 active. AID 504406, 2011; in the data active means inhibition above about 10%, passing the limit was not always enough
FadD28 FP inh: inhibitors of FadD28 bisubstrate probe binding, primary screen, biochemical, fluorescence polarization, single point; Mycobacterium tuberculosis FadD28 fatty-acid-AMP ligase; inhibition, % at 12.5 µM; 0.22% of 360,000 active; AID 588549, 2011; in the data active means inhibition above about 8.5%, passing the limit was not always enough
FBA Mtb inh: Mtb FBA enzyme inhibitors, primary screen, biochemical, fluorescence, strain H37Rv | Fructose-bisphosphate aldolase (Mycobacterium tuberculosis (strain ATCC 25618 / H37Rv)), … | purified M. tuberculosis FBA, fluorescence read-out | inhibition, % at 1 µM | 2.3% of 360,000 active | AID 588726, 2011; in the data active means inhibition above about 27%;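 further: 0% = vehicle and 100% = reference inhibitor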
GDH-TPI inh: GDH-TPI coupling enzyme inhibitors, primary screen, artefact control for M. tuberculosis FBA inhibitor project, biochemical, absorbance, full deck | 1.2% of 360,000 active | inhibition, % at 4.8 µM | GDH-TPI coupled enzyme counterscreen, NADH absorbance; in the data active means inhibition above about 30%;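 further: 0% = DMSO wells and 100% = wells lacking the enzyme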
Rv3671c inh: Rv3671c serine protease inhibitors, primary screen, biochemical, fluorescence polarization, M. tuberculosis H37Rv; P9WHR9; inhibition, % at 5.96 µM; 0.048% of 320,000 active; AID 2606, 2010; in the data active means inhibition above about 38%;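 further: extracellular domain of Rv3671c used as enzyme; 0% = enzyme with DMSO and 100% = no enzyme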
Target sequence (P9WHR9 whole entry, looked up, the tested form may be a part): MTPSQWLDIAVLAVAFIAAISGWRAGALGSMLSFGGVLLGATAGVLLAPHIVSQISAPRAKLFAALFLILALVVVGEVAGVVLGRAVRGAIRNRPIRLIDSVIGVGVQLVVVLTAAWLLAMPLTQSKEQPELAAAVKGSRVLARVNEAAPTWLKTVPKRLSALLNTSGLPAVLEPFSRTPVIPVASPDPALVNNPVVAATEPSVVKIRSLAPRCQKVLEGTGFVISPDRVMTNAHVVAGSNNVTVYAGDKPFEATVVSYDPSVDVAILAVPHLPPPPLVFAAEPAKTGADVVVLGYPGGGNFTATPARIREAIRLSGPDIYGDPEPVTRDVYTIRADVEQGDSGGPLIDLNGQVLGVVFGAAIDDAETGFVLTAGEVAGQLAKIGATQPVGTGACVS
Numbers without * were called inactive; . = no result given; + = active, no number. The list is not random: actives were taken first. Their share in the collection is about 3.5%.

SMILES | Mtb hypoxia inh | Mtb UGM inh | FadD28 FP inh | FBA Mtb inh | GDH-TPI inh | Rv3671c inh
FC(F)(F)c1ccc(C=NNC(=S)NC2CCCCC2)cc1 | -1 | . | . | . | . | .
COc1cccc(C(=O)NCC(=O)N2CCC3(CC2)NCCc2[nH]cnc23)c1OC | 2 | -2 | 0 | 7 | 51* | 3
CCN(CC(=O)Nc1c(F)cccc1F)C(=O)CN1C(=O)c2ccccc2C1=O | 5 | -2 | -2 | -1 | -2 | 5
O=C(N/N=C/c1cc(Cl)c(O)c(Cl)c1)c1cc2c(ccc3ccccc32)o1 | . | 3 | 39* | 4 | 32* | 29
CC(=O)NC(Cc1ccccc1)C(=O)OCC(=O)c1ccccc1 (configuration not stated) | 16 | 13* | -3 | -1 | 8 | -2
COc1ccc(C2NC(=O)NC3=C2CCc2ccccc23)cc1 (configuration not stated) | . | 2 | 2 | 34* | 11 | 2
O=C(CN(Cc1ccco1)S(=O)(=O)c1ccccc1)NN=Cc1ccccc1C(=O)O | 0 | . | . | . | . | .
CN(C(=O)COC(=O)c1ccc(Cl)cc1N)C1CCS(=O)(=O)C1 (configuration not stated) | . | 1 | 0 | 67* | 5 | -3
O=[N+]([O-])c1ccc(Oc2ccc(C=NO)cc2)nc1 | 10 | . | . | . | . | .
Cc1cc(=O)oc2cc(OCC(=O)NCCCN3CCCC3=O)c(Cl)cc12 | 5 | 3 | -3 | 6 | 6 | 2
COc1ccccc1-c1coc2c(CN3CCN(C)CC3)c(O)ccc2c1=O | -3 | -1 | -2 | 132* | 22 | 0
COc1ccc(/C=C(\NC(=O)c2ccccc2)C(=O)NN=Cc2sccc2C)cc1 | 16 | . | . | . | . | .
O=C1N/C(=N\N=Cc2ccco2)SC1Cc1ccccc1[N+](=O)[O-] (configuration not stated) | -1 | . | . | . | . | .
O=C(NN=Cc1cccn1-c1ccc([N+](=O)[O-])cc1)C(O)c1ccccc1 (configuration not stated) | -1 | . | . | . | . | .
O=C(Nc1ccccc1C(=O)NC1CCCCC1)c1ccco1 | 13 | -2 | -2 | 1 | -4 | 5
COc1ccc(/C=C(\NC(=O)c2ccccc2)C(=O)N/N=C/c2ccncc2)cc1 | . | 0 | -3 | 0 | 49* | 3
CCOC(=O)C1CCCN(C(=O)c2cc(-c3ccccc3)nc3ccccc23)C1 (configuration not stated) | 6 | -1 | -1 | 1 | 2 | 7
COc1cc(/C=N/NC(=O)c2ccc3nc[nH]c3c2)ccc1O | . | -1 | -2 | 0 | 59* | -5
Cc1c(OC(C)C(=O)O)ccc2c3c(c(=O)oc12)CCCC3 (configuration not stated) | 2 | 3 | -4 | 173* | 3 | -2
CCOC(=O)C1CCN(C=Nc2cc(C)on2)CC1 | 1 | 0 | -2 | + | 8 | 1
COc1ccc(-c2cc(C(F)(F)F)n3nc(C(=O)N4CCOCC4)nc3n2)cc1 | . | . | 0 | 0 | 44* | .
Nc1nonc1-c1nc2ccccc2n1CC(=O)N/N=C/c1ccc(-c2ccccc2C(=O)O)o1 | . | 0 | -5 | 2 | 42* | -10
O=C(CNC(=O)c1ccccc1Br)NN=Cc1cc(Br)ccc1O | 9 | . | . | . | . | .
COC(=O)[C@]1(CC(C)C)NC(c2ccc(-c3ccc(C(C)=O)cc3)cc2)C2C(=O)N(C)C(=O)C21 (some centres not stated) | 7 | . | . | . | . | .
COc1ccc(/C=C(\C#N)C(=O)NCC(c2ccc(F)cc2)N2CCOCC2)cc1 (configuration not stated) | 6 | 0 | -1 | -1 | 43* | -10
SMILES | Mtb hypoxia inh | Mtb UGM inh | FadD28 FP inh | FBA Mtb inh | GDH-TPI inh | Rv3671c inh
COc1ccc(C=NNC(=O)c2cccc(S(=O)(=O)N3CCCC3)c2)cc1O | 8 | . | . | . | . | .
CC(=O)N(C)c1ccc(N=Nc2ccc3ncccc3c2)cc1 | 6 | . | 0 | 4 | 56* | .
COc1ccc(C(=O)CN2CCN(CCN3C(=O)c4cccc5cccc(c45)C3=O)CC2)cc1 | 5 | 2 | -2 | 4 | 46* | -3
O=C(ON=Cc1ccc(N2CCCCC2)c([N+](=O)[O-])c1)c1ccc(Cl)cc1Cl | 9 | . | . | . | . | .
COc1cccc(/C=N/Nc2ncnc3scc(-c4ccccc4)c23)c1OC | . | 0 | -6 | 5 | 41* | -2
CC1CC2C3CC(F)C4=CC(=O)C=C[C@]4(C)[C@@]3(F)C(O)C[C@]2(C)[C@@]1(O)C(=O)COC(=O)C(C)(C)C (some centres not stated) | 1 | . | . | . | . | .
N#Cc1nc(-c2ccccc2F)oc1N1CCCCC1 | 0 | 1 | -1 | + | 20 | 8
CC1OCC(C[N+](C)(C)C)O1 (configuration not stated) | 9 | . | . | . | . | .
COc1ccc(C2CC(=O)C=C(c3ccc(C)c(F)c3)C2)cc1 (configuration not stated) | 23 | . | . | . | . | .
CN(C)c1ccc(C=NNC(=O)COc2ccccc2)cc1 | 0 | . | . | . | . | .
COc1ccc(C(=O)/C=C/Nc2cc(C)on2)cc1 | 11 | -1 | -3 | 0 | 41* | -2
Cc1cccn2c(=O)c(/C=C(\C#N)C(N)=O)c(N3CCN(Cc4ccc5c(c4)OCO5)CC3)nc12 | . | 0 | -6 | 33* | 16 | 9
O=C(OCC(=O)N1CCC(Cc2ccccc2)CC1)c1ccccc1O | 6 | -1 | -2 | -1 | 6 | -2
CCOC(=O)c1cc(OC)c2cccc(CN3CCC(C)(C(=O)NCCOC)C3)c2c1 (configuration not stated) | . | . | -3 | 28* | 20 | .
CC(CC(=O)Nc1ccc(N(C)C)cc1)=NNC(=O)c1ccc([N+](=O)[O-])cc1Cl | 2 | . | . | . | . | .
CN(CC1CCCN(CCc2ccc(F)cc2)C1)C(=O)CCC(F)(F)F (configuration not stated) | -2 | 3 | 0 | -1 | 11 | 3
COc1ccc(-c2ccc(C(=S)N3CCN(C(C)=O)CC3)o2)cc1 | 20 | 0 | -5 | 7 | 32* | -12
CN(Cc1ccccc1)C(=O)COC(=O)Cc1ccc(Cl)cc1 | 14 | -2 | -6 | -3 | 1 | -1
N#Cc1ccc(C(=O)Nc2nnc(-c3cccs3)o2)cc1 | -8 | 1 | -2 | 0 | 33* | -4
CCN1C(=O)/C(=C\N(C)C)SC1=NS(=O)(=O)c1ccc(C)cc1 | -5 | . | . | . | . | .
C#Cc1ccc(C2C=C(C(=O)N3CCOCC3)OC(OCCCCO)C2)cc1 (configuration not stated) | 18 | . | . | . | . | .
Cn1cccc1C=NNC(=O)c1cccnc1 | 17 | . | . | . | . | .
CCCCCCn1ccc(=N)cc1 | . | -4 | 1 | 8 | -7 | 0
Cc1ccccc1CS(=O)(=O)CC(O)CN1CCCC1=O (configuration not stated) | 4 | -4 | -2 | + | 0 | -11
